Measured values from PubChem BioAssay AID1529 (NMMLSC, 2009).
About 4,200 (1.4%) of roughly 290,000 compounds were called active. The sample holds actives, similar compounds and a random draw of the others, so the mix is not that of the screen. A number with no mark means an inactive call.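 How the source made its calls: active means binding response more than 3 SD above or below the average of its plate-row segment, actives on both sides; inconclusive means wells at one plate position flagged as instrument error; inactive means the rest.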

Target: Mitogen-activated protein kinase kinase kinase 3 (Homo sapiens) (UniProt Q99759)
Sequence (Q99759 whole entry, looked up): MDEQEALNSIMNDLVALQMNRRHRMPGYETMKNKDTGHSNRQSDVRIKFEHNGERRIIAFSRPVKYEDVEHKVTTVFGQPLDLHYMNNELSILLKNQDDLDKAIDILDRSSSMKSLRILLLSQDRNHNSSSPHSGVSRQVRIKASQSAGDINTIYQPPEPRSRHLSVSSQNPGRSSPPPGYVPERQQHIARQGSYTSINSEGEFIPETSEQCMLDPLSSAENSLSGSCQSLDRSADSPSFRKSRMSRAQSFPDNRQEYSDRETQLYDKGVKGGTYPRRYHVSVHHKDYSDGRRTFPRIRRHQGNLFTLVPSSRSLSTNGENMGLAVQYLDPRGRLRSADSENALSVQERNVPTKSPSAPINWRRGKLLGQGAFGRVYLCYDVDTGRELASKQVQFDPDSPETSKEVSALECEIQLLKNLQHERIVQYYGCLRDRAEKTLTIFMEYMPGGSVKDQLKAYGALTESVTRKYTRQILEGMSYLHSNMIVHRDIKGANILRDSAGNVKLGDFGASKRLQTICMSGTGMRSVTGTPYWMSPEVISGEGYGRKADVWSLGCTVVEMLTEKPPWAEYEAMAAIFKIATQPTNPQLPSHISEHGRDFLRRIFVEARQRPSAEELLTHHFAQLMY
Experiment: modulators of MEKK3-MEK5 PB1 binding, primary screen, biochemical, wildtype MEKK3, multiplex bead flow cytometry, Alexa488-MEK5 (AID 1529);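 further: Alexa488 bead fluorescence after subtracting the streptavidin-only scavenger bead signal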
Conditions: bead-based flow cytometry, Alexa488-MEK5 binding to MEKK3; at 10 µM; actives lie on both sides; 0 = blocked by unlabeled MEK5, 100 = vehicle

Compared with `CC(c1cccnc1)N(CCN(C)C)C(=O)Nc1ccc(Cl)c(Cl)c1` (stereo unspecified), `CC(C)CC(=O)Nc1ccc(Cc2ccncc2)cc1` is higher in binding response (% of control): 96% for the first, 104% for the second.

Compared with `COc1ccc(N(CC(=O)NC(C)(C)C)C(=O)c2ccco2)cc1`, `CCc1ccc(C(=O)COC(=O)c2ccco2)cc1` is higher in binding response (% of control): 98% for the first, 103% for the second.

Compared with `CC(C)(C)NC(=O)c1cc(NC(=O)c2ccco2)cc(NC(=O)c2ccco2)c1`, `Cc1onc(-c2ccccc2)c1C(=O)NNC(=S)NC(=O)c1ccc(F)cc1` is lower in binding response (% of control): 101% for the first, 98% for the second.

Compared with `Cc1ccc(S(=O)(=O)N[C@@H](Cc2ccccc2)C(=O)N2CCC(C(=O)N[C@H](C(=O)O)C(C)O)CC2)cc1` (stereo partly specified), `COc1ccc(CNC(=O)C2CCN(S(=O)(=O)c3ccc(SC)cc3)CC2)cc1` is lower in binding response (% of control): 107% for the first, 101% for the second.

Compared with `Cc1ccc(CSc2nsc(C)c2C#N)cc1`, `CC(=O)C(C)n1cnc2scc(-c3ccc(C)cc3)c2c1=O` (stereo unspecified) is lower in binding response (% of control): 103% for the first, 98% for the second.

Going from `COc1cccc(OC)c1C(=O)Nc1ccc2c(c1)n(C)c(=O)n2C` to `COc1cccc(C(=O)OCc2cc(=O)oc3c(C)c(C)ccc23)c1OC`, the binding response (% of control) falls from 109% to 103%.

Compared with `CCOc1ccc(N(CC(=O)Nc2ccccc2F)S(=O)(=O)c2c(C)[nH]c(=O)[nH]c2=O)cc1`, `CN(C)C(=O)CCC(=O)N1CCCCC1C(=O)Nc1ccc(Oc2ccccc2F)cc1` (stereo unspecified) is higher in binding response (% of control): 101% for the first, 105% for the second.

Compared with `COCCNC(=S)Nc1cc(S(=O)(=O)N2CCOCC2)ccc1N1CCCCC1`, `COc1ccc(S(=O)(=O)N2CCOCC2)cc1C(=O)NC1CCCCC1` is higher in binding response (% of control): 99% for the first, 103% for the second.

First: Nc1nc(SCc2cccc(Br)c2)n[nH]1
Second: CCn1c(=S)sc2c(=O)n(CC(=O)Nc3cccc(Br)c3)c(C)nc21
The binding response (% of control) of the first is higher: 105% for the first, 102% for the second.

Compared with `O=c1c2ccccc2nnn1CSc1nnnn1-c1ccccc1`, `O=C(CCn1nnc2ccccc2c1=O)N[C@@H](Cc1c[nH]c2ccccc12)C(=O)O` is lower in binding response (% of control): 101% for the first, 98% for the second.

Going from `CN(CCc1ccccn1)C(=O)c1ccc(OC2CCN(CCc3ccccc3)CC2)cc1` to `COc1ccc(C(CNC(=O)COc2ccccc2OC)N2CCCCC2)cc1` (stereo unspecified), the binding response (% of control) rises from 98% to 100%.

Compared with `COc1ccc(CNC(=O)C2CCN(S(=O)(=O)N3CCOCC3)CC2)cc1`, `COc1ccc(CNC(=O)[C@@H]2CC=C[C@@H]3CCN(C4CC4)C(=O)[C@@H]32)cc1` is lower in binding response (% of control): 104% for the first, 101% for the second.

Going from `O=S(=O)(Nc1ccccc1Br)c1cccs1` to `COc1ccc(C(=O)NNC(=S)NC(=O)c2ccccc2)cc1`, the binding response (% of control) rises from 100% to 101%.

Going from `COc1cc(C2C3=C(CCCC3=O)OC3=C2C(=O)CCC3)ccc1OCC(=O)Nc1ccccc1` to `Cc1nn(-c2ccccc2)c(C)c1NC(=O)COc1ccc(Cl)cc1Cl`, the binding response (% of control) rises from 100% to 104%.

Compared with `CCCn1c(C)cc(/C=C(\C#N)C(=O)OCC(=O)Nc2cc(OC)c(OC)c(OC)c2)c1C`, `COc1cc(NC(=O)CN2C(=O)NC(C)(c3ccc(OC(F)F)cc3)C2=O)cc(OC)c1OC` (stereo unspecified) is lower in binding response (% of control): 101% for the first, 100% for the second.

Going from `Cc1cc(C)c2nc(N(CCN(C)C)C(=O)/C=C/c3cccs3)sc2c1` to `Cc1cnc(CN(C)C(=O)C2CCC(=O)N(CCc3cccc(F)c3)C2)[nH]1` (stereo unspecified), the binding response (% of control) rises from 101% to 104%.

Compared with `COc1ccc(NC(=O)NNC(=O)COc2cc(C)c(Cl)c(C)c2)c(OC)c1`, `COc1ccc(/C=C2\SC(=S)N(CCCC(=O)NC3CCCC3)C2=O)cc1OC` is lower in binding response (% of control): 105% for the first, 96% for the second.

First: CC(C)(C)OC(=O)N1CCC(C(=O)NNC(=O)c2ccc(Cl)cc2Cl)CC1
Second: O=C(Cn1cc(C(=O)C2CC2)c2ccccc21)Nc1ccccc1Cl
The binding response (% of control) of the first is higher: 101% for the first, 99% for the second.

Compared with `CC1=NN(C(=O)CCc2ccccc2O)C(O)(C(F)(F)F)C1` (stereo unspecified), `CC1=NN(C(=O)CCCc2ccccc2)C(O)(C(F)(F)F)C1` (stereo unspecified) is higher in binding response (% of control): 90% for the first, 108% for the second.

Compared with `COc1cc(OC)c(C(=S)N2CCCC2)cc1OC`, `COc1ccc(CCN(C)C(=O)C23CC4CC(CC(Cl)(C4)C2)C3)cc1OC` is lower in binding response (% of control): 104% for the first, 102% for the second.

First: Fc1ccccc1COc1cccc2cccnc12
Second: O=c1c2ccccc2ncn1CCCCOc1ccccc1F
The binding response (% of control) of the first is higher: 105% for the first, 103% for the second.

First: Cc1nn(-c2ccccc2)c(Cl)c1C(=O)Nc1ccccc1
Second: Cn1nccc1C(=O)NC1CCCc2c1cnn2-c1ccccc1F (stereo unspecified)
The binding response (% of control) of the first is lower: 98% for the first, 101% for the second.

Going from `CC1(c2ccc3ccccc3c2)NC(=O)NC1=O` (stereo unspecified) to `Nc1ccccc1Sc1ccc(C(F)(F)F)cc1[N+](=O)[O-]`, the binding response (% of control) rises from 106% to 107%.

Compared with `O=C(CSc1ccc(C(F)(F)F)cc1[N+](=O)[O-])NCCOc1ccccc1`, `CCN1CCN(CCCCOc2ccccc2F)CC1` is higher in binding response (% of control): 94% for the first, 100% for the second.

First: Cc1nc(-c2ccc(Cl)cc2)sc1C1(C)CC(c2ccc(Br)cc2)=NO1 (stereo unspecified)
Second: COc1ccccc1N1CCN(Cc2ccc(OC)c3ccccc23)CC1
The binding response (% of control) of the first is lower: 100% for the first, 105% for the second.

For `C/C(CC(=O)NC(C)(C)C)=N\NC(=O)c1ccco1`, the binding response (% of control) was 140% (active).
For `COc1cccc(OC)c1C(=O)Nc1ccc(Cc2ccncc2)cc1`, the binding response (% of control) was 147% (active).
With `O=C(NCC1CCCCC1)c1cc(S(=O)(=O)N2CCCCC2)ccc1N1CCOCC1` the binding response (% of control) was 4% [inhibitor] (active).
For `CSCC[C@H](NC(=O)CCCn1nnc2ccccc2c1=O)C(=O)O`, the binding response (% of control) was 137% (active).
For `COc1ccc(CNC(=O)C2CCN(S(C)(=O)=O)CC2)cc1`, the binding response (% of control) was 39% [inhibitor] (active).
`CCOC(=O)/C(C#N)=C/c1ccc(OCC(=O)Nc2ccccc2)c(OC)c1` was tested, and the binding response (% of control) was 27% [inhibitor] (active).
For `COc1ccc(CC(=O)N2N=C(C)CC2(O)C(F)(F)F)cc1` (stereo unspecified), the binding response (% of control) was 129% (active).
`COc1ccc(C(=O)NC(=S)NNC(=O)c2c(-c3ccccc3)noc2C)cc1` was tested, and the binding response (% of control) was 134% (active).
`Cc1nn(-c2ccccc2)c(C)c1NC(=O)CCl` was tested, and the binding response (% of control) was 138% (active).
In the case of `Cc1cccc(OCCNC(=O)CSc2ccc(C(F)(F)F)cc2[N+](=O)[O-])c1`, the binding response (% of control) was 133% (active).
`COc1ccccc1N1CCN(CCCCOc2ccc(F)cc2)CC1` was tested, and the binding response (% of control) was 124% (active).
